Screening results: PubChem, National Center for Advancing Translational Sciences (NCATS)
L3MBTL1 inh = L3MBTL1 (human) inhibition. Q9Y468. AlphaScreen L3MBTL1–H3K9me1 peptide binding. Potency, µM (doses to about 57.1 µM), for the others: at the highest dose activity, negative = inhibition, actives largely listed as inhibitors. 230,000 compounds, 0.66% hits; further: on the % scale 0 is the no-effect control and ±100 the full control effect; nearly all actives have a fitted effect of over 60% in size
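First, the protein-peptide complex forms for 30 min at room temperature (L3MBTL1 50 nM, biotinylated H3K9me1 peptide 75 nM). Next, compounds are pin-transferred and incubated 30 min. Finally, AlphaScreen beads are added and read after 30 min.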
GLS inhibitor = glutaminase GLS (human) inhibition; O94925; GLS enzymatic activity, qHTS titration; Potency, µM (titrated, usually from 45.5 µM), for inactives: top-dose activity change, negative = inhibition, hits mostly inhibitors; 410,000 compounds, 0.21% hits; AID 624170; further: on the % scale 0 is the no-effect control and ±100 the full control effect
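Compounds were pin-transferred onto hKGA, after which L-glutamine (1 mM solution) and a detection mix of glutamate oxidase, HRP and Amplex Red were added. Initial and 30 min RT fluorescence reads were collected.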
G9a block = G9a (human) methyltransferase inhibition; Q96KQ7; 350,000 compounds, 8.8% hits; G9a H3K9 monomethylation, AlphaScreen, 2 h; Potency, µM (top dose mostly 102 µM), without a hit: at the top dose activity, negative = inhibition, most hits filed as inhibitors; AID 504332; further: on the % scale 0 is the no-effect control and ±100 the full control effect; nearly all actives have a fitted effect of over 75% in size
Target sequence (Q96KQ7 913-1193 limits assumed): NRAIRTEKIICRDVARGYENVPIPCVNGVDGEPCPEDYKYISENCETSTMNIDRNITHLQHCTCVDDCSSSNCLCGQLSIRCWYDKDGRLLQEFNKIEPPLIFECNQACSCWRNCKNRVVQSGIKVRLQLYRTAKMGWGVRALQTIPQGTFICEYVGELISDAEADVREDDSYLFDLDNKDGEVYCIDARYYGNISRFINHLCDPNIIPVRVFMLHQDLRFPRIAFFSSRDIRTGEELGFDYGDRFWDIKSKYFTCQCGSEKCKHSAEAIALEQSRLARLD
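Methyltransferase reactions run at room temperature for 2 h (20 nM enzyme, 500 nM biotin-H3K9 peptide, 20 uM SAM) after a 15 min compound preincubation; product detected by AlphaScreen beads and anti-H3K9me1 antibody.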
HP1b chromo inh = inhibitors of HP1-beta chromodomain binding to methylated histone tails; P83916; AlphaScreen HP1-beta / biotin-H3K9me3 peptide binding; Potency, µM (titrated, usually from 114 µM), without a hit: at the top dose activity change, negative = inhibition, most hits filed as inhibitors; 390,000 compounds, 0.56% hits; AID 540317; further: nearly all actives have a fitted effect of over 70% in size
Target sequence (P83916 whole entry, looked up): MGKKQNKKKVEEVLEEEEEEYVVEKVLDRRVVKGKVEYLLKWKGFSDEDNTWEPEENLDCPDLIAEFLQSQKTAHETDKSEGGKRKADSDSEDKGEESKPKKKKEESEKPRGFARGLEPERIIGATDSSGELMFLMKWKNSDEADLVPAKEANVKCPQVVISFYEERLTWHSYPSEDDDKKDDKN
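Compound inhibition of the preformed complex between 50 nM HP1-beta and 50 nM biotinylated H3K9me3 peptide was read by AlphaScreen. Buffer was PBS pH 7.4 with 0.01% Tween-20. Incubations ran 30 min at room temperature, with 10 ug/mL donor/acceptor beads.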
BAZ2B block = BAZ2B (human) inhibition; Q9UIF8; AlphaScreen BAZ2B-H3K14Ac peptide displacement; Potency, µM (doses to about 114 µM), inactives show at the top dose activity change, negative = inhibition, actives largely listed as inhibitors; 360,000 compounds, 4.4% hits; further: on the % scale 0 is the no-effect control and ±100 the full control effect; nearly all actives have a fitted effect of over 60% in size
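Multi-concentration screen (max 110 uM) measuring displacement of acetylated histone H3 peptide from BAZ2B by AlphaScreen, using 50 nM protein, 50 nM peptide and 10 ug/mL streptavidin donor plus Ni-chelate acceptor beads.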
JMJD2A Tudor = inhibitors of human JMJD2A Tudor domain; 390,000 compounds, 4.4% hits; AID 504339; O75164; Potency, µM (series often up to 114 µM), inactives show top-dose activity change, negative = inhibition, usual class: inhibitors; AlphaScreen JMJD2A-Tudor / H3K4me3 peptide binding; further: on the % scale 0 is the no-effect control and ±100 the full control effect; nearly all actives have a fitted effect of over 50% in size
* = called active by the depositor; [ ] = remark or other dose. The list is not random: actives were taken first. Their share in the collection is about 10%. The call rests on the fitted dose curve; in most records, active means well fitted curve in the direction sought with a large enough effect; inconclusive means small, poorly fitted or top-dose-only effect, or another doubt; inactive means no such curve, though single readings can be large; an effect the other way counts as inactive or inconclusive. Potency means the concentration at half of the fitted maximal effect.

c1ccc(-c2nc(Sc3ncnc4c3cnn4-c3ccccc3)n[nH]2)cc1 was read as L3MBTL1 inh 2.8%, G9a block 31.6µM* and BAZ2B block 4.4%.
`C=C(C)C(=O)Nc1cccc(C2=NOC3(C2)C[C@@H](C(N)=O)N(C(=O)C(=C)C)C3)c1` (stereo not given in full) gave GLS inhibitor -8.4%, G9a block inconclusive, HP1b chromo inh 8.91µM*, BAZ2B block 5.01µM* and JMJD2A Tudor 7.94µM*.
`Cc1cnn(C(=O)c2cc(-c3ccccn3)nc3ccc(Cl)cc23)c1` gave L3MBTL1 inh -2.8%, GLS inhibitor -0.9%, G9a block inconclusive, HP1b chromo inh 13.4%, BAZ2B block 56.2µM* and JMJD2A Tudor -15.1%.
CCOc1ccc(Br)cc1/C(C)=N\NC1=NCCN1 was read as GLS inhibitor 7.5%, G9a block 56.2µM*, HP1b chromo inh 18.9%, BAZ2B block -7.8% and JMJD2A Tudor -16.6%.
`COc1nccnc1NS(=O)(=O)c1ccc(N=Cc2c(C)[nH]n(-c3ccccc3)c2=O)cc1` gave L3MBTL1 inh -10.8%, GLS inhibitor 8.5%, G9a block 56.2µM*, HP1b chromo inh 8.3%, BAZ2B block inconclusive and JMJD2A Tudor -21.3%.
Clc1ccccc1N1CCN(c2ncnc3c2c(-c2ccccc2)cn3-c2ccccc2)CC1 was read as GLS inhibitor 0.9%, G9a block -21.0%[59 µM], HP1b chromo inh 13.3%, BAZ2B block -29.5% and JMJD2A Tudor -28.7%.
For CCN(CC)CCN(C(=O)c1ccc2ccccc2c1)c1nc2cc3c(cc2s1)OCO3 the results were GLS inhibitor -5.8%, G9a block 39.8µM*, HP1b chromo inh 15.0%, BAZ2B block inconclusive and JMJD2A Tudor inconclusive.
For Cc1nn(C(C)(C)C)c(OC(=O)c2cccc(F)c2)c1Sc1ccccc1 the results were GLS inhibitor -7.0%, G9a block 82.6%[59 µM], HP1b chromo inh 110.0%, BAZ2B block 70.6% and JMJD2A Tudor 64.5%.
For CCOC(=O)c1cc(C#N)c(SCC(=O)c2cc(C#N)c(SC)nc2C)[nH]c1=O the results were L3MBTL1 inh 7.2%, GLS inhibitor 20.1%, G9a block 50.1µM*, HP1b chromo inh 4.0%, BAZ2B block -33.0% and JMJD2A Tudor 79.4µM*.
For CCOc1ccc2nc(NC(=O)c3ccco3)sc2c1 the results were L3MBTL1 inh -0.4%, GLS inhibitor -2.5%, HP1b chromo inh 37.2%, BAZ2B block inconclusive and JMJD2A Tudor -11.1%.
`CC(=O)c1cccc(OCC(O)CN2CCN(C(=O)c3ccco3)CC2)c1` (stereo not given) gave GLS inhibitor -3.2%, G9a block inconclusive, HP1b chromo inh inconclusive, BAZ2B block 70.8µM* and JMJD2A Tudor 1.41µM*.
For CCC(Sc1ncccc1C(=O)O)C(=O)N1CCCC1 (stereo not given) the results were L3MBTL1 inh 2.8%, GLS inhibitor 6.2%, G9a block inconclusive, HP1b chromo inh 34.7%, BAZ2B block inconclusive and JMJD2A Tudor 3.55µM*.
Screening CCCC(=O)N(c1ccc2oc3c(c2c1)CCCC3)S(=O)(=O)c1cc(C)ccc1C returned GLS inhibitor 4.1%, G9a block -4.5%[59 µM], HP1b chromo inh 37.3%, BAZ2B block -19.8% and JMJD2A Tudor 15.9%.
For Clc1cccc(-c2csc(Nc3cccnc3)n2)c1 the results were L3MBTL1 inh 4.8%, GLS inhibitor 7.0%, G9a block 44.7µM*, HP1b chromo inh 12.6%, BAZ2B block -3.5% and JMJD2A Tudor -7.2%.
O=C(C[n+]1cc(Br)cc(Br)c1)c1ccccc1 was read as GLS inhibitor -8.5%, G9a block -21.6%, HP1b chromo inh 1.1%, BAZ2B block -2.2% and JMJD2A Tudor -13.4%.
For Cc1ccc(S(=O)(=O)N[C@H](C(=O)Oc2ccc3c(C(F)(F)F)cc(=O)oc3c2)c2ccccc2)cc1 the results were L3MBTL1 inh 8.3%, GLS inhibitor -25.4%, G9a block 3.55µM*, HP1b chromo inh 31.1%, BAZ2B block 7.3% and JMJD2A Tudor 28.2µM*.
For Cc1ccc(/C=c2\sc3nc(-c4cccs4)nn3c2=O)o1 the results were L3MBTL1 inh inconclusive, GLS inhibitor -2.3%, G9a block 17.8µM*, HP1b chromo inh 0.3%, BAZ2B block -32.5% and JMJD2A Tudor inconclusive.
`COc1cccc(OC)c1C(=O)Nc1sc2c(c1C(N)=O)CCN(Cc1ccccc1)C2` gave L3MBTL1 inh 0.4%, GLS inhibitor 18.6%, G9a block 79.4µM*, HP1b chromo inh 16.0%, BAZ2B block -31.6% and JMJD2A Tudor -30.6%.
COc1ccccc1/C=N/NC(=O)c1ccc(NC(=O)c2cccc([N+](=O)[O-])c2)cc1 was read as L3MBTL1 inh inconclusive, G9a block -37.2% and BAZ2B block 7.7%.
For CCC(C)c1ccc(OCCCCN2CCOCC2)cc1 (stereo not given) the results were GLS inhibitor 4.6%, G9a block 10µM*, HP1b chromo inh inconclusive, BAZ2B block 50.1µM* and JMJD2A Tudor 35.5µM*.
CS(=O)(=O)c1ccc(Sc2nc3ccccc3[nH]2)c([N+](=O)[O-])c1 was read as L3MBTL1 inh -4.9%, GLS inhibitor 7.3%, G9a block inconclusive, HP1b chromo inh -5.6%, BAZ2B block inconclusive and JMJD2A Tudor 11.2µM*.
Cc1nc2ccc(NC(=O)c3cc(S(=O)(=O)N(C)c4ccccc4)ccc3Cl)cc2s1 was read as L3MBTL1 inh 3.2%, GLS inhibitor 2.1%, G9a block -1.5%[59 µM], HP1b chromo inh 32.5%, BAZ2B block 0.7% and JMJD2A Tudor 0.7%.
O=C(O)Cc1sc(Nc2cccc3ccccc23)nc1-c1ccccc1 was read as L3MBTL1 inh -6.6%, GLS inhibitor 8.6%, G9a block -41.6%[12.7 µM], HP1b chromo inh -16.7%, BAZ2B block inconclusive and JMJD2A Tudor inconclusive.
Cc1cc(Nc2ccc3c(c2)OCCO3)c2ccccc2n1 was read as L3MBTL1 inh -1.1%, GLS inhibitor 18.3%, G9a block inconclusive, HP1b chromo inh -7.1%, BAZ2B block -8.0% and JMJD2A Tudor -20.1%.
`CC(=O)Nc1cc(OC(C)=O)c2nonc2c1OC(C)=O` gave L3MBTL1 inh 2.51µM*, GLS inhibitor 9.5%, G9a block inconclusive, HP1b chromo inh 30.1%, BAZ2B block inconclusive and JMJD2A Tudor -19.5%.
For CC(C)NCC(O)COc1ccc(Br)cc1 (stereo not given) the results were L3MBTL1 inh -0.9%, GLS inhibitor 33.4%, G9a block inconclusive, HP1b chromo inh 5.0%, BAZ2B block -14.9% and JMJD2A Tudor -13.8%.
Oc1ccc(O)c2c1C1c3ccccc3C2c2ccccc21 was read as L3MBTL1 inh -11.7%, G9a block 3.55µM* and BAZ2B block 39.8µM*.
